The entries come from a sample that favours hits as a whole.
ST2 IL33 inh = IL1RL1 inhibition | hit rate 2.3% among 78,000 | AlphaLISA ST2-Fc/biotin-IL-33 interaction, 1 h | inhibition, % for hits at 17 µM; in the data active = inhibition above about 30%
Target sequence (Q01638 whole entry, looked up): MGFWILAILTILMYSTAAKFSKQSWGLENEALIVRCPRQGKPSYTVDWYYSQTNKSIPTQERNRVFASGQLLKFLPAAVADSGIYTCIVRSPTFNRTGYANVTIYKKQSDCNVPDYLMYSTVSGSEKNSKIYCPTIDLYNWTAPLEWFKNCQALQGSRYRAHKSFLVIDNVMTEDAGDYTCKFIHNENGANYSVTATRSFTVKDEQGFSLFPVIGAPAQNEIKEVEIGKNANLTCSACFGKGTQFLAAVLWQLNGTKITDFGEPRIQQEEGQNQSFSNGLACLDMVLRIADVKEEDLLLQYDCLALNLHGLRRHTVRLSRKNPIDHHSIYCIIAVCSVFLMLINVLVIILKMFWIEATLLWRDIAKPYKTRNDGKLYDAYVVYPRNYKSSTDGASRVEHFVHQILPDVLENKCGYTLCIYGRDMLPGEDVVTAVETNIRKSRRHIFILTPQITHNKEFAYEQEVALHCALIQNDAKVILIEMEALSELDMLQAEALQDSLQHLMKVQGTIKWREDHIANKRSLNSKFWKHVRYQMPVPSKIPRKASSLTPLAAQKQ
Of the large screens only hits and unclear results are named; the others gave an inactive call.

CCOC(=O)c1[nH]c2ccccc2c1NC(=O)Cc1cccs1	none
O=C1CC(N2CCN(Cc3ccc(Cl)cc3)CC2)C(=O)N1c1cccc(Cl)c1 (stereo not drawn)	none
COc1ccc(OC)c(N2C(=O)CC(N3CCN(c4ccc(F)cc4)CC3)C2=O)c1 (stereo not drawn)	ST2 IL33 inh 31.0%
COc1cc([N+](=O)[O-])cc(C=Nc2ccc(-c3nc4c(C)cccc4o3)cc2)c1O	none
CC/C=C\CCO[C@@H]1O[C@H](CO)[C@@H](O)[C@H](O)[C@H]1O	ST2 IL33 inh 31%
Cc1ccccc1OCCCN1CCOCC1	none
COc1ccccc1N1C(=O)CC(N2CCN(c3ccc(F)cc3)CC2)C1=O (stereo not drawn)	none
CC1=CC(=NS(=O)(=O)c2cccc([N+](=O)[O-])c2)C=CC1=O	none
Cn1c(=O)c2c(nc(N3CCCCC3)n2Cc2c(Cl)cccc2Cl)n(C)c1=O	ST2 IL33 inh 31%
COc1ccccc1OCC(=O)Nc1sc2c(c1C(N)=O)CCCC2	none
O=C1N=C(N2CCOCC2)S/C1=C/c1ccc(-c2ccccc2)o1	ST2 IL33 inh 34%
Cc1ccc(-c2nc(-c3ccncc3)no2)cc1C	none
CNC(=O)C(C)N(C)Cc1nnc(CC2CCNCC2)n1-c1ccccc1 (stereo not drawn)	ST2 IL33 inh 30.0%
CCN(CC)c1ccc(C(Nc2ccccn2)c2ccc3cccnc3c2O)cc1 (stereo not drawn)	ST2 IL33 inh 36%
Cn1c(=O)c2c(nc(Oc3ccc4c(c3)OCO4)n2Cc2ccc(Cl)cc2)n(C)c1=O	none
COc1ccc(Cl)cc1C(=O)Nc1ccc(Nc2nc(C)cc(Nc3ccccc3)n2)cc1	none
O=[N+]([O-])c1cccc(CN2CCC(N3CCCCCC3)CC2)c1	none
CC(=O)N(c1ccc(F)cc1)C1C=CS(=O)(=O)C1 (stereo not drawn)	none
CCOc1ccc2nc(N3CCCC(C(=O)N(C)Cc4ccc5nccnc5c4)C3)nc(C)c2c1 (stereo not drawn)	none
O=S(=O)(c1ccccc1)N1N=C(c2ccccc2)CC1c1ccc(Cl)cc1 (stereo not drawn)	none
COc1ccc2cc(C(=O)NC(C)=O)c(=Nc3ccc(C#N)cc3)oc2c1	ST2 IL33 inh 37%
O=C(Cc1ccc(F)cc1)N1CCN=C1SCc1ccc(Cl)cc1	none
CCOC(=O)c1c(NC(=O)c2c(F)cccc2F)sc2c1CCC2	none
COc1ccc(C(=O)Nc2ccc(-c3nc4cc(C)ccc4o3)c(O)c2)cc1Cl	ST2 IL33 inh 30.0%
CCN(c1ccccc1)S(=O)(=O)c1cc(OC)ccc1OC	none
CCCN(Cc1cccc([N+](=O)[O-])c1)CC1CC1	ST2 IL33 inh 96.0%
CCCNS(=O)(=O)c1cc(OC)ccc1OC	none
COc1cc(SC)ccc1C(=O)Nc1ccc2c(c1)N(C(C)=O)c1ccccc1CC2	none
COc1cccc(-n2c(=O)c3sccc3n(Cc3cccnc3)c2=O)c1	none
COc1ccc(C(=O)N[C@H]2CC[C@]3(C)CCC([C@H](C)C(=O)N(C)Cc4cccnc4)[C@H](O)[C@H]3[C@@H]2C)cc1 (stereo partly drawn)	ST2 IL33 inh 53%
CC1=NN(c2cccc(Br)c2)C(=O)/C1=C\c1ccc(-c2cccc([N+](=O)[O-])c2)o1	none
COc1cccc2cc(-c3nc(-c4ccc(Cl)cc4)cs3)c(=O)oc12	none
CNc1nc2c(C)cccn2c(=O)c1C=Nc1ccc(Cl)cc1	none
Cc1cccn2c(=O)c(C=NCc3ccccc3)c(NCCO)nc12	none
Cc1ccc(NC(=O)c2ccc(=O)n(Cc3ccccc3C)c2)cc1	none
CCC(CC)C(=O)Nc1ccc(Nc2nc(C)cc(Nc3ccc(OC)cc3)n2)cc1	ST2 IL33 inh 39%
Cc1cccc(C2N3CC4(C)CN2CC(C)(C3)C4O)c1 (stereo not drawn)	none
CC(C)NC(=O)NC[C@H]1O[C@@H](CO)[C@@H](O)[C@H]1N1CCN(c2cccc(C(F)(F)F)c2)CC1	ST2 IL33 inh 44.0%
Cc1c(C(=O)N2CC(C)CC(C)C2)sc2ncnc(N3CCOCC3)c12 (stereo not drawn)	none
CCCCn1cnc2cc(NCc3ccc(Br)cc3)ccc21	none
c1cn2c(NC3CCCCC3)c(-c3ccsc3)nc2cn1	none
Cc1nc2ccccc2n1C(=O)c1ccco1	none
Cn1c(/C=C/c2ccc(Br)cc2)nc2ccccc2c1=O	none
COc1cc(CN2CCN(c3cccc(C)c3C)CC2)cc([N+](=O)[O-])c1O	none
Cc1ccc(S(=O)(=O)N(CCCN2CCOCC2)Cc2cccs2)cc1	none
Cc1cc(NC(=O)c2noc3c2CC(C)CC3)no1 (stereo not drawn)	none
COC(=O)c1sc2ccccc2c1NC(=O)COc1ccc(Cl)cc1Cl	none
Cc1nnc(Sc2cc(C(=O)NCCC(C)C)c3ccccc3n2)s1	none
Cc1ccc(NC(=O)CC(=O)NCCC2COc3ccccc3O2)cc1 (stereo not drawn)	none
COCCNC(=O)[C@@H](C)[C@@H]1CC[C@@]2(C)CC[C@H](NC(=O)c3ccccc3)[C@@H](C)[C@@H]2[C@H]1O	none
CC1=C(C(=O)Nc2ccccn2)C(c2cccc([N+](=O)[O-])c2)C2=C(CCCC2=O)N1 (stereo not drawn)	none
COc1cc(-c2cccc3ccnn23)ccc1NC(C)=O	none
O=[N+]([O-])c1cc2c(cc1CN1CCCCCC1)OCO2	none
CC(C)(C)n1cnc2cc(NCc3ccccn3)ccc21	none
CC(C)Cc1noc(CNC(=O)C(C)N2C(=O)c3cccc4cccc2c34)n1 (stereo not drawn)	none
COc1ccc([N+](=O)[O-])cc1NC(=O)c1ccoc1C	none

From PubChem
